# From PubChem BioAssay (EPA / NIEHS)
# Active and inactive are the calls of the source. How the source made its calls: active means hit-call score of the fitted dose curve at least 0.9, where 1 is the maximum; inactive means score below 0.9.
# Assay: ATG_TAL_CIS: Attagene CIS-FACTORIAL HepG2 Assay for human TAL Basal Promoter (AID 2282966);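 further: background control endpoint measuring basal TAL promoter reporter mRNA not a specific factor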
# Conditions: HepG2 Attagene cis-factorial TAL promoter reporter; actives raise or lower the signal
# Method in brief: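 Basal-promoter background-control endpoint from a multiplexed HepG2 reporter panel. Cells were exposed 24 h, then reporter mRNA was read by RT-PCR/CE fluorescence and fitted in both directions relative to DMSO.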
SMILES,outcome,AC50
CC(C)Oc1ccccc1O,inactive,–
CCC(=O)/C=C/C1C(C)=CCCC1(C)C (stereo unspecified),inactive,–
Cc1ccc(C(C)C)cc1O,inactive,–
CC1CC(OC(=O)c2ccccc2O)CC(C)(C)C1 (stereo unspecified),–,181 µM (active)
Clc1nc(C(Cl)(Cl)Cl)c(Cl)c(Cl)c1Cl,–,57.2 µM (active)
CCCCCCCCCCCCCC(=O)O,inactive,–
COC(C(=O)O)c1ccccc1 (stereo unspecified),inactive,–
CC(C=O)Cc1ccc(C(C)C)cc1 (stereo unspecified),inactive,–
O=[N+]([O-])c1cc(C(F)(F)F)ccc1Cl,inactive,–
CN(CCOc1ccc(CC2SC(=O)NC2=O)cc1)c1ccccn1 (stereo unspecified),inactive,–
Sc1nc(S)nc(S)n1,inactive,–
CC(C)(Oc1ccc(CCNC(=O)c2ccc(Cl)cc2)cc1)C(=O)O,inactive,–
CCn1c2ccccc2c2cc(N)ccc21,inactive,–
CC(C)=CCC/C(C)=C/COC=O,inactive,–
COc1c(Cl)c(Cl)c(Cl)c(Cl)c1Cl,inactive,–
OCCCCCO,inactive,–
CCCCCOC(=O)CCC,inactive,–
CC(C)=CCC[C@H](C)CC=O,inactive,–
O=C(Nc1ccccc1)c1cc([N+](=O)[O-])ccc1Cl,inactive,–

SMILES,outcome,AC50
O=C(Cl)c1cccc(C(=O)Cl)c1,inactive,–
O=C1NC(=O)c2ccccc21,inactive,–
c1ccc2[nH]ccc2c1,inactive,–
Cc1cc(C2(c3cc(C)c(O)cc3C)OS(=O)(=O)c3ccccc32)c(C)cc1O,inactive,–
CCCC1CCC(=O)O1 (stereo unspecified),inactive,–
COc1cc(C(C)(C)C)c(O)c(C(C)(C)C)c1,inactive,–
OCCN1CCNCC1,inactive,–
C=C[Si](OCC)(OCC)OCC,inactive,–
CCCCCCCCCCCCCOS(=O)(=O)O,inactive,–
C/C=C(\C)C(=O)OCc1ccccc1,inactive,–
C=C[C@@H](C)CCC=C(C)C,inactive,–
S=C(S)NCCNC(=S)S,inactive,–
N#Cc1nc(Cl)c(Cl)c(Cl)c1Cl,inactive,–
[Ca+2],inactive,–
O=C(O)c1ccc([N+](=O)[O-])cc1,inactive,–
CCCc1c(OCCCOc2ccc(OCC(=O)O)cc2)ccc(C(C)=O)c1O,inactive,–
CC(=O)[O][Al][O]C(C)=O,inactive,–
OCc1cccnc1,inactive,–
O=C1CCc2ccccc2O1,inactive,–

# Assay: ATG_TGFb_CIS: Attagene CIS-FACTORIAL HepG2 Assay for human Transforming Growth Factor (TGF) (AID 2282967)
# Conditions: HepG2 Attagene CIS TGFb reporter, mRNA transcription; actives raise or lower the signal
# Method in brief: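 Transcript-level reporter readout: HepG2 transfectants, 24 h exposure, RNA to cDNA, reporter-specific PCR, fluorescent primer extension, capillary sizing against ROX standards. Gain- or loss-of-signal relative to DMSO.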
SMILES,outcome,AC50
CC(C)Oc1ccccc1O,inactive,–
CCC(=O)/C=C/C1C(C)=CCCC1(C)C (stereo unspecified),inactive,–
Cc1ccc(C(C)C)cc1O,inactive,–
CC1CC(OC(=O)c2ccccc2O)CC(C)(C)C1 (stereo unspecified),inactive,–
Clc1nc(C(Cl)(Cl)Cl)c(Cl)c(Cl)c1Cl,–,62.2 µM (active)
CCCCCCCCCCCCCC(=O)O,inactive,–
COC(C(=O)O)c1ccccc1 (stereo unspecified),inactive,–
CC(C=O)Cc1ccc(C(C)C)cc1 (stereo unspecified),inactive,–
O=[N+]([O-])c1cc(C(F)(F)F)ccc1Cl,inactive,–
CN(CCOc1ccc(CC2SC(=O)NC2=O)cc1)c1ccccn1 (stereo unspecified),inactive,–
Sc1nc(S)nc(S)n1,inactive,–
CC(C)(Oc1ccc(CCNC(=O)c2ccc(Cl)cc2)cc1)C(=O)O,inactive,–
CCn1c2ccccc2c2cc(N)ccc21,inactive,–
CC(C)=CCC/C(C)=C/COC=O,inactive,–
COc1c(Cl)c(Cl)c(Cl)c(Cl)c1Cl,inactive,–
OCCCCCO,inactive,–
CCCCCOC(=O)CCC,inactive,–
CC(C)=CCC[C@H](C)CC=O,inactive,–
O=C(Nc1ccccc1)c1cc([N+](=O)[O-])ccc1Cl,inactive,–

SMILES,outcome,AC50
O=C(Cl)c1cccc(C(=O)Cl)c1,inactive,–
O=C1NC(=O)c2ccccc21,inactive,–
c1ccc2[nH]ccc2c1,inactive,–
Cc1cc(C2(c3cc(C)c(O)cc3C)OS(=O)(=O)c3ccccc32)c(C)cc1O,inactive,–
CCCC1CCC(=O)O1 (stereo unspecified),inactive,–
COc1cc(C(C)(C)C)c(O)c(C(C)(C)C)c1,inactive,–
OCCN1CCNCC1,inactive,–
C=C[Si](OCC)(OCC)OCC,inactive,–
CCCCCCCCCCCCCOS(=O)(=O)O,inactive,–
C/C=C(\C)C(=O)OCc1ccccc1,inactive,–
C=C[C@@H](C)CCC=C(C)C,inactive,–
S=C(S)NCCNC(=S)S,inactive,–
N#Cc1nc(Cl)c(Cl)c(Cl)c1Cl,inactive,–
[Ca+2],inactive,–
O=C(O)c1ccc([N+](=O)[O-])cc1,inactive,–
CCCc1c(OCCCOc2ccc(OCC(=O)O)cc2)ccc(C(C)=O)c1O,–,70.5 µM (active)
CC(=O)[O][Al][O]C(C)=O,inactive,–
OCc1cccnc1,inactive,–
O=C1CCc2ccccc2O1,inactive,–
